Laboratory results published in PubChem BioAssay (EPA / NIEHS).
“And” between values parts separate entries of the source, which are not always exact repeats. Equal entries are not always repeated. Inconclusive results are not listed. Some compounds were tested as several samples or in several runs, with calls that do not always agree. The source made the active and inactive calls. The calls were made as follows: active = hit-call score of the fitted dose curve at least 0.9, where 1 is the maximum; inconclusive = response in the unintended direction; inactive = score below 0.9.

How the values were obtained:
[1] = ATG_XTT_Cytotoxicity: Cytotoxicity Assessment in the Attagene TRANS-FACTORIAL HepG2 Assay (AID 2283584)
Outline: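 Cells: human HepG2, transiently transfected with MRTU reporter constructs. Exposure 24 h. Readout: XTT, cell number. Baseline/neg ctrl DMSO; loss-of-signal scored.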

[2] = TOX21_p53_BLA_p2_viability: Viability Assessment in the Tox21 HCT-116 p53 Agonism Beta-lactamase Assay, Phase 2 (AID 2283591);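 also: compound exposure lasted 16 h at 37 °C; actives lower the ATP signal meaning cytotoxicity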
Outline: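 HCT116 p53-bla cells, 4000/well, dosed after 5 h plating (217-fold dilution of DMSO stocks) and incubated 16 h at 37C. Viability taken as cellular ATP by CellTiter-Glo luminescence after 30 min RT; signal loss marks cytotoxicity.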

[3] = target: Cellular tumor antigen p53 (Homo sapiens) (UniProt P04637); assay: TOX21_p53_BLA_p2_ratio: Tox21 HCT-116 p53 Agonism Beta-lactamase Assay, Ratio, Phase 2 (AID 2283592)
Outline: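 Plated HCT116 p53-bla cells (4000/well) received compound after 5 h, then 16 h at 37C/5% CO2. CCF4-AM added, 2 h RT. Ratio of 460 to 530 nm emission taken as the p53 reporter signal.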

[4] = TOX21_p53_BLA_p3_viability: Viability Assessment in the Tox21 HCT-116 p53 Agonism Beta-lactamase Assay, Phase 3 (AID 2283593);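 also: cells exposed to compound for 16 h before reading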
Outline: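 HCT116 cells, 4000/well, dosed 5 h after plating by pin transfer (217-fold dilution from DMSO stock) and incubated 16 h at 37C, 5% CO2. Viability read as ATP luminescence with CellTiter-Glo after 30 min at room temperature.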

Cellular tumor antigen p53 (Homo sapiens), sequence (P04637 whole entry, looked up): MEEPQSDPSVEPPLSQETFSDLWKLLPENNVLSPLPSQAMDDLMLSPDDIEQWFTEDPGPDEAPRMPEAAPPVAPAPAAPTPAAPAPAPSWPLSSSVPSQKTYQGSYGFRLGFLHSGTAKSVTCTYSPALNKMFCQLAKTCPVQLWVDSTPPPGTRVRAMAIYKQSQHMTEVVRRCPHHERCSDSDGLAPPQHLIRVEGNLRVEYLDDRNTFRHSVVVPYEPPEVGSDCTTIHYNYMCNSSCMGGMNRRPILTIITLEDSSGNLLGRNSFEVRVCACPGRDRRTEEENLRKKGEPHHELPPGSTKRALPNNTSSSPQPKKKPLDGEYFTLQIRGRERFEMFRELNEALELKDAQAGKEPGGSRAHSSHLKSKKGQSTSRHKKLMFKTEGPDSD

What does the source list for `c1ccc(Nc2cccc3ccccc23)cc1`?
outcome [1]: inactive; AC50 [2]: 71.1 µM (active); outcome [2]: inactive; AC50 [3]: 77.1 µM (active) and 81.1 µM (active); outcome [4]: inactive

Which outcome [1] does the source give for `CCCCOC(=O)C(C)CC` (centres undefined) here?
Its outcome is “inactive”.

What about the outcome [2] of the same molecule?
Its outcome is “inactive”.

And the outcome [3]?
Its outcome is “inactive”.

Which outcome [1] does the source give for `O=C(Nc1ccccc1)c1cc(Cl)ccc1O` here?
The outcome was “inactive”.

And the AC50 [2]?
The AC50 was 12.9 µM (active).

And the AC50 [3]?
The AC50 was 3.55 µM (active).

With `CC(C)(C)C1CCC(=O)CC1` as the molecule, how does the outcome [1] read?
Its outcome is “inactive”.

What about the outcome [2] of the same molecule?
The outcome was “inactive”.

What about the outcome [3] of the same molecule?
Its outcome is “inactive”.

What about the outcome [4] of the same molecule?
Its outcome is “inactive”.

Which outcome [1] does the source give for `C=C(C)C(=O)OCCCCCCCCCCCC` here?
The outcome was “inactive”.

What about the outcome [2] of the same molecule?
Its outcome is “inactive”.

What about the outcome [3] of the same molecule?
Its outcome is “inactive”.

With `CC(=O)OC(C)c1ccccc1` (centres undefined) as the molecule, how does the outcome [1] read?
Its outcome is “inactive”.

And the outcome [2]?
The outcome was “inactive”.

What about the outcome [3] of the same molecule?
Its outcome is “inactive”.

What does the source list for `C=C1C[C@H]2[C@@H]3C=C(C)C4=CC(=O)CC[C@]4(C)[C@H]3CC[C@]2(C)[C@@]1(OC(C)=O)C(C)=O`?
outcome [1]: inactive; outcome [2]: inactive; outcome [3]: inactive; outcome [4]: inactive

For `CCCCC1C(=O)N(c2ccccc2)N(c2ccccc2)C1=O`, which outcome [1] is on record?
The outcome was “inactive”.

What about the outcome [2] of the same molecule?
Its outcome is “inactive”.

What about the outcome [3] of the same molecule?
The outcome was “inactive”.

And the outcome [4]?
Its outcome is “inactive”.

Which outcome [1] does the source give for `CC(C)(CO)COC(=O)C(C)(C)CO` here?
Its outcome is “inactive”.

What about the outcome [2] of the same molecule?
Its outcome is “inactive”.

And the outcome [3]?
Its outcome is “inactive”.

For `C=CCCCCCCCCO`, which outcome [1] is on record?
Its outcome is “inactive”.

What about the outcome [2] of the same molecule?
The outcome was “inactive”.

And the outcome [3]?
The outcome was “inactive”.

Which outcome [1] does the source give for `CCCCNS(=O)(=O)c1ccccc1` here?
The outcome was “inactive”.

And the outcome [2]?
Its outcome is “inactive”.

What about the outcome [3] of the same molecule?
The outcome was “inactive”.

What does the source list for `O=C(O)c1ccc2c(c1)C(=O)OC2=O`?
outcome [1]: inactive; outcome [2]: inactive; outcome [3]: inactive; outcome [4]: inactive

With `Cc1noc(NS(=O)(=O)c2ccc(N)cc2)c1C` as the molecule, how does the outcome [1] read?
Its outcome is “inactive”.

And the outcome [2]?
The outcome was “inactive”.

What about the outcome [3] of the same molecule?
The outcome was “inactive”.

Which outcome [1] does the source give for `CCCCCCCCCCCCCC(=O)OC(C)C` here?
The outcome was “inactive”.

What about the outcome [2] of the same molecule?
Its outcome is “inactive”.

And the outcome [3]?
Its outcome is “inactive”.

With `COC(C=C(C)CCC=C(C)C)OC` as the molecule, how does the outcome [1] read?
The outcome was “inactive”.

What about the outcome [2] of the same molecule?
Its outcome is “inactive”.

And the outcome [3]?
The outcome was “inactive”.

With `CC(C)CC(=O)OCc1ccccc1` as the molecule, how does the outcome [1] read?
The outcome was “inactive”.

And the outcome [2]?
The outcome was “inactive”.

And the outcome [3]?
The outcome was “inactive”.

Which results are given for `CCN1CCCC1=O`?
outcome [1]: inactive; outcome [2]: inactive; outcome [3]: inactive; outcome [4]: inactive

Which outcome [1] does the source give for `c1ccc2c(c1)[nH]c1ccccc12` here?
The outcome was “inactive”.

What about the outcome [2] of the same molecule?
Its outcome is “inactive”.

And the outcome [3]?
The outcome was “inactive”.

And the outcome [4]?
The outcome was “inactive”.

Which outcome [1] does the source give for `CC1C(C)(C)C2=C(C(=O)CCC2)C1(C)C` (centres undefined) here?
The outcome was “inactive”.

And the outcome [2]?
The outcome was “inactive”.

And the outcome [3]?
Its outcome is “inactive”.

And the outcome [4]?
Its outcome is “inactive”.

Which outcome [1] does the source give for `C/C=C/C=C/CCCCCCCO` here?
Its outcome is “inactive”.

And the outcome [2]?
The outcome was “inactive”.

And the outcome [3]?
Its outcome is “inactive”.

What about the outcome [4] of the same molecule?
The outcome was “inactive”.

With `CC/C=C\CCOC(=O)c1ccccc1O` as the molecule, how does the outcome [1] read?
Its outcome is “inactive”.

What about the outcome [2] of the same molecule?
Its outcome is “inactive”.

What about the outcome [3] of the same molecule?
Its outcome is “inactive”.

And the outcome [4]?
The outcome was “inactive”.

Which outcome [1] does the source give for `CCOC(=O)/C=C\C(=O)OCC` here?
The outcome was “inactive”.

What about the outcome [2] of the same molecule?
The outcome was “inactive”.

What about the outcome [3] of the same molecule?
The outcome was “inactive”.

And the outcome [4]?
The outcome was “inactive”.

What does the source list for `N=C1C=CC(=C(c2ccc(N)cc2)c2ccc(N)cc2)C=C1`?
outcome [1]: inactive; outcome [2]: inactive; AC50 [3]: 54.2 µM (active); outcome [4]: inactive

Which results are given for `O=C(Cl)c1c(Cl)c(Cl)c(C(=O)Cl)c(Cl)c1Cl`?
outcome [1]: inactive; outcome [2]: inactive; outcome [3]: inactive; outcome [4]: inactive

With `c1ccc2cnccc2c1` as the molecule, how does the outcome [1] read?
Its outcome is “inactive”.

What about the outcome [2] of the same molecule?
Its outcome is “inactive”.

What about the outcome [4] of the same molecule?
The outcome was “inactive”.

With `C=CC(=O)OCCCCCCOC(=O)C=C` as the molecule, how does the outcome [1] read?
Its outcome is “inactive”.

And the outcome [2]?
The outcome was “inactive”.

What about the AC50 [3] of the same molecule?
Its AC50 is 69.1 µM (active) and 66.7 µM (active).

And the outcome [4]?
Its outcome is “inactive”.

With `Cc1cc(C)n(CO)n1` as the molecule, how does the outcome [1] read?
The outcome was “inactive”.

What about the outcome [2] of the same molecule?
Its outcome is “inactive”.

And the outcome [4]?
Its outcome is “inactive”.

What does the source list for `CC(C)c1cccc(C(C)C)c1N`?
outcome [1]: inactive; outcome [2]: inactive; outcome [3]: inactive; outcome [4]: inactive

With `CCOC(=O)c1ccc(C)cc1` as the molecule, how does the outcome [1] read?
The outcome was “inactive”.

What about the outcome [2] of the same molecule?
The outcome was “inactive”.

And the outcome [4]?
The outcome was “inactive”.

Which outcome [1] does the source give for `COCC(=O)O` here?
The outcome was “inactive”.

And the outcome [2]?
Its outcome is “inactive”.

And the outcome [3]?
Its outcome is “inactive”.

What about the outcome [4] of the same molecule?
Its outcome is “inactive”.

Which outcome [1] does the source give for `Cc1c(C(=O)c2c[nH]n(C)c2=O)ccc(S(C)(=O)=O)c1C1=NOCC1` here?
The outcome was “inactive”.

What about the outcome [3] of the same molecule?
The outcome was “inactive”.

With `CC1OC(=O)C(C)OC1=O` (centres undefined) as the molecule, how does the outcome [1] read?
Its outcome is “inactive”.

And the outcome [2]?
The outcome was “inactive”.

And the outcome [3]?
Its outcome is “inactive”.

And the outcome [4]?
Its outcome is “inactive”.

Which outcome [1] does the source give for `CCOC(=O)C1=NOC(c2ccccc2)(c2ccccc2)C1` here?
The outcome was “inactive”.

What about the outcome [3] of the same molecule?
Its outcome is “inactive”.

With `O=C1CCCCCCCCCCCN1` as the molecule, how does the outcome [1] read?
Its outcome is “inactive”.

And the outcome [2]?
Its outcome is “inactive”.

What about the outcome [3] of the same molecule?
Its outcome is “inactive”.

What about the outcome [4] of the same molecule?
Its outcome is “inactive”.

With `O=C(Cl)c1ccc(C(=O)Cl)cc1` as the molecule, how does the outcome [1] read?
The outcome was “inactive”.

What about the outcome [2] of the same molecule?
The outcome was “inactive”.

What about the outcome [3] of the same molecule?
The outcome was “inactive”.

And the outcome [4]?
The outcome was “inactive”.

For `CC1CC(=O)CC(C)(C)C1` (centres undefined), which outcome [1] is on record?
The outcome was “inactive”.

And the outcome [3]?
The outcome was “inactive”.

For `CCC1COC(=O)O1` (centres undefined), which outcome [1] is on record?
The outcome was “inactive”.

What about the outcome [3] of the same molecule?
Its outcome is “inactive”.

With `Oc1ccc(/C=C/c2cc(O)cc(O)c2)cc1` as the molecule, how does the outcome [1] read?
Its outcome is “inactive”.

And the outcome [2]?
Its outcome is “inactive”.

And the outcome [3]?
The outcome was “inactive”.

What about the outcome [4] of the same molecule?
Its outcome is “inactive”.

For `C=C(C)[C@@H]1CC=C(C)CC1`, which outcome [1] is on record?
Its outcome is “inactive”.

What about the outcome [2] of the same molecule?
Its outcome is “inactive”.

And the outcome [4]?
The outcome was “inactive”.

Which outcome [1] does the source give for `CCCCCCCCCCCCCCCCCCOS(=O)(=O)O` here?
The outcome was “inactive”.

And the outcome [2]?
The outcome was “inactive”.

And the AC50 [4]?
Its AC50 is 66.9 µM (active).

For `Nc1ccc(C(=O)OCCCOC(=O)c2ccc(N)cc2)cc1`, which outcome [1] is on record?
The outcome was “inactive”.

And the outcome [2]?
Its outcome is “inactive”.

What about the outcome [4] of the same molecule?
The outcome was “inactive”.

Which outcome [1] does the source give for `O=C(Oc1ccccc1)c1ccccc1C(=O)Oc1ccccc1` here?
The outcome was “inactive”.

And the outcome [2]?
Its outcome is “inactive”.

What about the outcome [3] of the same molecule?
Its outcome is “inactive”.

And the outcome [4]?
The outcome was “inactive”.

Which outcome [1] does the source give for `CC(C)OC(=O)c1ccccc1` here?
Its outcome is “inactive”.

What about the outcome [2] of the same molecule?
Its outcome is “inactive”.

What about the outcome [3] of the same molecule?
Its outcome is “inactive”.

What about the outcome [4] of the same molecule?
Its outcome is “inactive”.

With `CC(C)[N+](C)(CCOC(=O)C1c2ccccc2Oc2ccccc21)C(C)C` as the molecule, how does the outcome [1] read?
Its outcome is “inactive”.

What about the outcome [2] of the same molecule?
The outcome was “inactive”.

And the outcome [3]?
The outcome was “inactive”.

What about the outcome [4] of the same molecule?
The outcome was “inactive”.

For `CC(C)(C)NC(=O)[C@H]1CC[C@H]2[C@@H]3CC[C@H]4NC(=O)C=C[C@]4(C)[C@H]3CC[C@]12C`, which outcome [1] is on record?
The outcome was “inactive”.

What about the outcome [2] of the same molecule?
The outcome was “inactive”.

What about the outcome [3] of the same molecule?
Its outcome is “inactive”.

What about the outcome [4] of the same molecule?
Its outcome is “inactive”.

What does the source list for `N#CC1(N)CCCCC1`?
outcome [1]: inactive; outcome [2]: inactive; outcome [3]: inactive; outcome [4]: inactive

What does the source list for `O=C(O)/C=C/c1ccccc1`?
outcome [1]: inactive; outcome [2]: inactive; outcome [3]: inactive; outcome [4]: inactive
